For 21 compounds, Potency results are on record in PubChem BioAssay (NCATS).

Records with an inconclusive call do not appear. A call without a number means that no potency is given here. Activity calls are given as the source filed them. The call rests on the fitted dose curve; in most records, active means well fitted curve in the direction sought with a large enough effect; inconclusive means small, poorly fitted or top-dose-only effect, or another doubt; inactive means no such curve, though single readings can be large; an effect the other way counts as inactive or inconclusive.

One assay deals with Zika virus NS2B-NS3 protease (linked construct). Nature of the assay: 384 well plate NINDS Rhodamine confirmatory qHTS for Zika virus inhibitors (AID 1347164). Further: potency means the concentration at half of the fitted maximal effect; nearly all actives have a fitted effect of over 65% in size. Particulars: rhodamine-110 peptide substrate fluorescence; series mostly up to 1 mM. The gist of the method: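 Compounds are incubated about 15 minutes with linked protease (5, 30 or 60 nM final). Rhodamine 110-tagged Ac-LKRR substrate (10 microM final) is added and fluorescence measured after 25 minutes.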
In general terms: In qHTS, concentration-response curves come from the screen itself.
For the compound `COc1cc(O)c2c(=O)cc(-c3ccc(OC)c(-c4c(O)cc(O)c5c(=O)cc(-c6ccc(O)cc6)oc45)c3)oc2c1`, the Potency was 112 µM (active).

Take `CC(=O)Oc1cc2c(c(C)c1OC(C)=O)CC=C1[C@@]2(C)CC[C@@]2(C)[C@H]3C[C@](C)(C(=O)O)CC[C@]3(C)CC[C@]12C`: the Potency was 35.5 µM (active).

On to `Clc1ccc(-c2nn3c(COc4cc(Cl)c(OCc5nnc6sc(-c7ccc(Cl)cc7)nn56)cc4Cl)nnc3s2)cc1`, for which the Potency was 28.2 µM (active). As for `Cc1cc(C)cc(C(=O)N(C)[C@H](Cc2ccc(-c3ccccc3)cc2)C(=O)N[C@@H](Cc2c[nH]c3ccccc23)C(=O)O)c1`, the Potency is 28.2 µM (active). Still for that read-out and setting: with `O=C(O)c1c(Sc2ccccc2)c2cc(Cl)ccc2n1Cc1ccc(Cl)cc1` the figure was 22.4 µM (active); with `CCCCc1nn(-c2ccccc2C(F)(F)F)c(=O)n1Cc1ccc(-c2ccccc2S(=O)(=O)NC(=O)c2sccc2C)cc1`, 28.2 µM (active). On the same count and under the same terms, with `CC(C)=CCCC1(C)C=Cc2c(O)c3c(c(CC=C(C)C)c2O1)OC12C(=CCCC1C(C)(C)O[C@@]2(C/C=C(\C)C(=O)O)C(=O)O)C3=O` (stereo partly drawn) the figure was 22.4 µM (active); with `CCOc1nc2cccc(C(=O)OC(C)OC(=O)OC3CCCCC3)c2n1Cc1ccc(-c2ccccc2-c2nn[nH]n2)cc1` (stereo not drawn), 12.6 µM (active); with `O=C(O)c1cccc(-c2cccc(C(F)(F)F)c2)c1`, 501 µM (active). Regarding `Clc1cc(OCc2nnc3sc(Cc4ccccc4)nn23)c(Cl)cc1OCc1nnc2sc(Cc3ccccc3)nn12`, the Potency was 7.94 µM (active).

`O=C(O)c1cc(NCc2cc(O)ccc2O)ccc1O`: the Potency was 22.4 µM (active).

Test system in a further assay: not listed separately
Description: HepG2 cells viability qHTS for Zika virus inhibitors (AID 1347168). Further: potency means the concentration at half of the fitted maximal effect. Particulars: Zika counter-screen; series mostly up to 45.9 µM. The gist of the method:
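qHTS titration; 24-48 h compound exposure, 37 degrees C/5% CO2; DMEM, 4% FBS; CellTiter Glo ATP luminescence.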
Regarding `CC(=O)Oc1cc2c(c(C)c1OC(C)=O)CC=C1[C@@]2(C)CC[C@@]2(C)[C@H]3C[C@](C)(C(=O)O)CC[C@]3(C)CC[C@]12C`, the Potency is 13.1 µM (active). Same read-out and setting: with `Cc1c(-c2ccc(O)cc2)nn(-c2ccc(O)cc2)c1-c1ccc(OCCN2CCCCC2)cc1` the figure was 29.4 µM (active); with `Cc1cc(C)cc(C(=O)N(C)[C@H](Cc2ccc(-c3ccccc3)cc2)C(=O)N[C@@H](Cc2c[nH]c3ccccc23)C(=O)O)c1`, “inactive”. For `O=C(O)c1c(Sc2ccccc2)c2cc(Cl)ccc2n1Cc1ccc(Cl)cc1`, the Potency entry was “inactive”. The same measure, in the same setting: next, `CCCCc1nn(-c2ccccc2C(F)(F)F)c(=O)n1Cc1ccc(-c2ccccc2S(=O)(=O)NC(=O)c2sccc2C)cc1`: “inactive”; `C=NC(C(=O)N[C@H]1C(=O)N2C1SC(C)(C)C2C(=O)O)c1ccccc1` (stereo partly drawn): “inactive”. Still for that read-out and setting: with `CC(C)=CCCC1(C)C=Cc2c(O)c3c(c(CC=C(C)C)c2O1)OC12C(=CCCC1C(C)(C)O[C@@]2(C/C=C(\C)C(=O)O)C(=O)O)C3=O` (stereo partly drawn) the entry was “inactive”. For `CCOc1nc2cccc(C(=O)OC(C)OC(=O)OC3CCCCC3)c2n1Cc1ccc(-c2ccccc2-c2nn[nH]n2)cc1` (stereo not drawn), the Potency result is “inactive”. Same read-out and setting: next, `CN(C)[C@@H]1C(=O)C(C(=O)NCN2CCCC2)=C(O)[C@@]2(O)C(=O)C3=C(O)c4c(O)cccc4[C@@](C)(O)[C@H]3C[C@@H]12`: “inactive”. Still for that read-out and setting: with `O=C(O)c1cc(NCc2cc(O)ccc2O)ccc1O` the entry was “inactive”.

Test system in the next assay: not listed separately
Nature of the assay: Tertiary RLuc qRT-PCR qHTS assay for Zika virus inhibitors (AID 1347169). Further: nearly all actives have a fitted effect of over 55% in size. Further: potency means the concentration at half of the fitted maximal effect. As to conditions: infected Vero cells, reporter luminescence, 48-72 h; series mostly up to 1.74 µM. An outline of the steps:
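Orthogonal cell-based infection assay using recombinant ZIKV-RLuc (Cambodian) in Vero cells; compound added prior to virus at MOI 1-2. Incubation lasts 48-72 hrs at 37 degrees C before live-cell Renilla substrate is added and luminescence measured.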
Consider `O=S(=O)(N[C@H]1CO[C@H]2[C@@H]1OC[C@@H]2n1nnnc1-c1ccc2c(c1)OCO2)c1ccc2ccccc2c1`, for which the Potency entry is “inactive”. Same read-out and setting: next, `COc1cc(O)c2c(=O)cc(-c3ccc(OC)c(-c4c(O)cc(O)c5c(=O)cc(-c6ccc(O)cc6)oc45)c3)oc2c1`: 16.5 µM (active); `C[C@@H](NC(=O)c1ccc(Cl)cc1)c1c(-c2ccc(F)cc2)noc1C(=O)O`: “inactive”; `O=C(OCC#CCSc1nnc(-c2ccc(Cl)cc2)o1)c1ccc(F)cc1`: “inactive”. Still for that read-out and setting: with `C=NC(C(=O)N[C@H]1C(=O)N2C1SC(C)(C)C2C(=O)O)c1ccccc1` (stereo partly drawn) the entry was “inactive”; with `COc1ccccc1-c1ccnc(N[C@H]2CO[C@H]3[C@@H]2OC[C@@H]3NS(=O)(=O)c2ccc3ccccc3c2)n1`, 16.5 µM (active). `C[S+](=O)([O-])c1ccc(OCC2CN(Cc3ccccc3)C(=O)c3c(ccnc3-c3ccc(OCC(=O)O)cc3)O2)cc1` (stereo not drawn): the Potency result was “inactive”. Same read-out and setting: next, `O=C(Nc1ccc(Oc2ccccc2)cc1)O[C@@H]1CO[C@H]2[C@@H]1OC[C@@H]2n1nnnc1-c1ccc(-c2ccccc2)cc1`: “inactive”.

Test system in another assay: not listed separately
Description: Primary qHTS for small molecule stabilizers of the endoplasmic reticulum resident proteome: Secreted ER Calcium Modulated Protein (SERCaMP) assay (AID 1508630). As to conditions: SH-SY5Y GLuc-SERCaMP (Gaussia luciferase released on ER calcium loss) secretion, thapsigargin, luminescence; series mostly up to 38.4 µM. An outline of the steps:
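The SH-SY5Y reporter protocol was run at 3 concentrations up to 38.3 uM (primary) or 11 concentrations (follow-up): 16 h compound, 100 nM thapsigargin for 4 h, then extracellular luciferase luminescence.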
For `CC(=O)Oc1cc2c(c(C)c1OC(C)=O)CC=C1[C@@]2(C)CC[C@@]2(C)[C@H]3C[C@](C)(C(=O)O)CC[C@]3(C)CC[C@]12C`, the Potency entry was “inactive”. Still for that read-out and setting: with `Cc1cc(C)cc(C(=O)N(C)[C@H](Cc2ccc(-c3ccccc3)cc2)C(=O)N[C@@H](Cc2c[nH]c3ccccc23)C(=O)O)c1` the entry was “inactive”; with `O=C(O)c1c(Sc2ccccc2)c2cc(Cl)ccc2n1Cc1ccc(Cl)cc1`, “inactive”. On the same count and under the same terms, next, `CCCCc1nn(-c2ccccc2C(F)(F)F)c(=O)n1Cc1ccc(-c2ccccc2S(=O)(=O)NC(=O)c2sccc2C)cc1`: “inactive”; `C=NC(C(=O)N[C@H]1C(=O)N2C1SC(C)(C)C2C(=O)O)c1ccccc1` (stereo partly drawn): “inactive”. The same measure, in the same setting: next, `CC(C)=CCCC1(C)C=Cc2c(O)c3c(c(CC=C(C)C)c2O1)OC12C(=CCCC1C(C)(C)O[C@@]2(C/C=C(\C)C(=O)O)C(=O)O)C3=O` (stereo partly drawn): “inactive”; `CO[C@H]1C[C@@H](O[C@@H]2/C(C)=C/C[C@@H]3C[C@@H](C[C@]4(CC[C@H](C)[C@@H](C5CCCCC5)O4)O3)OC(=O)[C@@H]3C=C(C)/C(=N/O)[C@H]4OC/C(=C\C=C\[C@@H]2C)[C@]43O)O[C@@H](C)[C@H]1O`: “inactive”; `CCOc1nc2cccc(C(=O)OC(C)OC(=O)OC3CCCCC3)c2n1Cc1ccc(-c2ccccc2-c2nn[nH]n2)cc1` (stereo not drawn): “inactive”. With `CN(C)[C@@H]1C(=O)C(C(=O)NCN2CCCC2)=C(O)[C@@]2(O)C(=O)C3=C(O)c4c(O)cccc4[C@@](C)(O)[C@H]3C[C@@H]12`, the Potency entry was “inactive”.
